Where a structure was tested more than once in an assay, its records may differ in their call. Activity calls are given as the source filed them. How the source made its calls, unless noted: active means hit-call score of the fitted dose curve at least 0.9, where 1 is the maximum; inactive means score below 0.9.

Test system in the first assay: not listed separately
Put plainly: CCTE_Shafer_MEA_dev_network_spike_peak: CCTE's Neural Network Formation Assay for Mean Number of Electrodes in Network Spike, Shafer Lab (AID 2284049).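 On AC50: fitted for loss of signal meaning fewer electrodes in network spikes than DMSO.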 A digest of the protocol:
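Network-spike peak electrode count from recordings on days 5, 7, 9 and 12 was combined as trapezoidal area under the curve. Rat cortical cultures were treated continuously from plating, with compound renewed at each feed (DIV 5, 9); fits versus DMSO.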
As for `O=S(=O)(O)CCC(F)(F)C(F)(F)C(F)(F)C(F)(F)C(F)(F)C(F)(F)C(F)(F)C(F)(F)F`, the compound was classed as inactive.
On the same count and under the same terms, as for `NC(=O)C(F)(F)C(F)(F)C(F)(F)F`, the entry is “inactive”; as for `O=S(=O)(O)CCC(F)(F)C(F)(F)C(F)(F)C(F)(F)F`, “inactive”; as for `CNS(=O)(=O)C(F)(F)C(F)(F)C(F)(F)C(F)(F)C(F)(F)C(F)(F)C(F)(F)C(F)(F)F`, “inactive”.
As usually defined, the AC50 is the midpoint of the concentration-response curve, whichever way the signal moves. Regarding `C=CC(=O)OCC(F)(F)C(F)(F)C(F)(F)COC(=O)C=C`, the half-maximal activity concentration (AC50) is 4.61 µM (active).
In the case of `OC(O)C(F)(F)C(F)(F)F`, the compound was called inactive.
With `OCC(F)(F)C(F)(F)C(F)(F)C(F)(F)C(F)(F)C(F)(F)C(F)(F)C(F)(F)CO`, the AC50 is 22.5 µM (active).
As to `NC(=O)C(F)(F)C(F)(F)C(F)(F)C(F)(F)C(N)=O`, the call was inactive.
The same measure, in the same setting: in the case of `CCN(CCO)S(=O)(=O)C(F)(F)C(F)(F)C(F)(F)C(F)(F)C(F)(F)C(F)(F)C(F)(F)C(F)(F)F` it was “inactive”.
`C=CC(=O)OCCC(F)(F)C(F)(F)C(F)(F)C(F)(F)F`: the AC50 is 23.5 µM (active).
`OCC(O)CC(F)(F)C(F)(F)C(F)(F)C(F)(F)F` (stereo not given): the compound was called inactive.
As for `O=C(O)C(F)(F)C(F)(F)C(F)(F)OC(F)(F)F`, the result was inactive.
On the same count and under the same terms, as for `OCC(F)(F)C(F)(F)C(F)(F)CO`, the entry is “inactive”; as for `FC(F)(F)C(F)(F)C(F)(F)C(F)(F)C(F)(F)C(F)(F)C(F)(F)CCI`, “inactive”.
Still for that read-out and setting: as for `NC(=O)C(F)(F)C(F)(F)C(F)(F)C(F)F`, the entry is “inactive”.
The same measure, in the same setting: as for `CO[Si](C)(CCC(F)(F)C(F)(F)C(F)(F)C(F)(F)C(F)(F)C(F)(F)F)OC`, the entry is “inactive”.
For the compound `NC(O)(C(F)(F)F)C(F)(F)F`, the AC50 was 0.00434 µM (active) and the compound was classed as inactive.
As to `OCCCCC(F)(F)C(F)(F)C(F)(F)C(F)(F)F`, the compound was called inactive.
Still for that read-out and setting: as for `OCC(F)(F)C(F)(F)C(F)(F)C(F)(F)C(F)(F)C(F)(F)CO`, the entry is “inactive”.

The next assay has as its system DIO2 (gene 1734). Put plainly: CCTE_GLTED_hDIO2: CCTE's human Deiodinase 2 (DIO2) Inhibition Assay, Great Lakes Toxicology and Ecology Division (GLTED) Lab (AID 2284050; active means hit-call score of the fitted dose curve at least 0.9, where 1 is the maximum). Put shortly: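 Triplicate cell-free incubations (3 h) of human DIO2 with chemical preceded colorimetric Sandell-Kolthoff quantitation of liberated iodide; DMSO served as negative control for curve fitting.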
As to `C=CC(=O)OCC(F)(F)C(F)(F)C(F)(F)COC(=O)C=C`, the AC50 is 26.3 µM (active).
The same measure, in the same setting: in the case of `CCCCCCCCCCCCCC[P+](CCCC)(CCCC)CCCC` it was 17.1 µM (active).
The same measure, in the same setting: in the case of `C=C(C)C(=O)OCC(F)(F)C(F)(F)C(F)(F)C(F)F` it was 34 µM (active).
With `C=CC(=O)OCC(F)(F)C(F)(F)C(F)(F)C(F)(F)C(F)(F)C(F)(F)C(F)(F)C(F)F`, the AC50 is 10.3 µM (active).
On the same count and under the same terms, as for `CCN=C1C=CC(=C(c2ccc(N(CC)CC)cc2)c2ccc(N(CC)CC)cc2)c2ccccc21`, the figure is 42 µM (active); as for `O=S(=O)(Cl)C(F)(F)C(F)(F)C(F)(F)C(F)(F)C(F)(F)C(F)(F)C(F)(F)C(F)(F)F`, 66 µM (active).
Still for that read-out and setting: as for `CCCCCCCCn1sc(Cl)c(Cl)c1=O`, the figure is 26 µM (active); as for `C=CC(=O)OCCC(F)(F)C(F)(F)C(F)(F)C(F)(F)F`, 31.5 µM (active).
Still for that read-out and setting: as for `CCN=c1cc2oc3cc(NCC)c(C)cc3c(-c3ccccc3C(=O)OCC)c-2cc1C`, the figure is 154 µM (active).
Turning to `CCCCCCCC/C=C\CCCCCCCC(=O)OCC(O)CO` (stereo not given), the AC50 was 38.5 µM (active).
Still for that read-out and setting: as for `CCCCCCCC/C=C\CCCCCCCC(=O)N(C)CC(=O)O`, the figure is 55.6 µM (active); as for `CCCCCCCCCCCCC[N+](C)(C)Cc1ccccc1`, 22.2 µM (active).

Test system in a further assay: not listed separately
Kind of assay: CCTE_Shafer_MEA_dev_spike_duration_mean: CCTE's Neural Network Formation Assay for Mean Spike Duration, Shafer Lab (AID 2284051).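 Further: mean network spike duration pooled as area under curve over DIV 5 to 12 recordings.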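 On AC50: potency for a decrease in mean network spike duration versus DMSO.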 Put shortly: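 Primary rat cortical neurons on 16-electrode MEA wells (PEI-coated, laminin in plating drop), exposed from plating through DIV 12 with compound renewed at DIV 5 and 9. Mean network-spike duration recorded DIV 5, 7, 9, 12; trapezoidal AUC across days, DMSO baseline.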
Turning to `O=S(=O)(O)CCC(F)(F)C(F)(F)C(F)(F)C(F)(F)C(F)(F)C(F)(F)C(F)(F)C(F)(F)F`, the compound was classed as inactive.
For the compound `NC(=O)C(F)(F)C(F)(F)C(F)(F)F`, the outcome was inactive.
As for `O=S(=O)(O)CCC(F)(F)C(F)(F)C(F)(F)C(F)(F)F`, the compound was called inactive.
Regarding `CNS(=O)(=O)C(F)(F)C(F)(F)C(F)(F)C(F)(F)C(F)(F)C(F)(F)C(F)(F)C(F)(F)F`, the compound was called inactive.
Take `C=CC(=O)OCC(F)(F)C(F)(F)C(F)(F)COC(=O)C=C`: the concentration at half-maximal activity (AC50) is 5.18 µM (active).
Consider `OC(O)C(F)(F)C(F)(F)F`, for which the outcome was inactive.
As to `OCC(F)(F)C(F)(F)C(F)(F)C(F)(F)C(F)(F)C(F)(F)C(F)(F)C(F)(F)CO`, the AC50 was 15 µM (active).
For the compound `NC(=O)C(F)(F)C(F)(F)C(F)(F)C(F)(F)C(N)=O`, the outcome was inactive.
The same measure, in the same setting: in the case of `CCN(CCO)S(=O)(=O)C(F)(F)C(F)(F)C(F)(F)C(F)(F)C(F)(F)C(F)(F)C(F)(F)C(F)(F)F` it was “inactive”.
Turning to `C=CC(=O)OCCC(F)(F)C(F)(F)C(F)(F)C(F)(F)F`, the AC50 is 22.7 µM (active).
As for `OCC(O)CC(F)(F)C(F)(F)C(F)(F)C(F)(F)F` (stereo not given), the compound was called inactive.
Take `O=C(O)C(F)(F)C(F)(F)C(F)(F)OC(F)(F)F`: the call was inactive.
As for `OCC(F)(F)C(F)(F)C(F)(F)CO`, the compound was called inactive.
The same measure, in the same setting: as for `FC(F)(F)C(F)(F)C(F)(F)C(F)(F)C(F)(F)C(F)(F)C(F)(F)CCI`, the entry is “inactive”.
The same measure, in the same setting: as for `NC(=O)C(F)(F)C(F)(F)C(F)(F)C(F)F`, the entry is “inactive”.
Still for that read-out and setting: as for `CO[Si](C)(CCC(F)(F)C(F)(F)C(F)(F)C(F)(F)C(F)(F)C(F)(F)F)OC`, the entry is “inactive”.
As for `NC(O)(C(F)(F)F)C(F)(F)F`, the outcome was inactive.
On the same count and under the same terms, in the case of `OCCCCC(F)(F)C(F)(F)C(F)(F)C(F)(F)F` it was “inactive”.
On the same count and under the same terms, in the case of `OCC(F)(F)C(F)(F)C(F)(F)C(F)(F)C(F)(F)C(F)(F)CO` it was “inactive”.

Test system in the next assay: not listed separately
Put plainly: CCTE_Shafer_MEA_dev_network_spike_duration_std: CCTE's Neural Network Formation Assay for Standard Deviation of Network Spike Duration, Shafer Lab (AID 2284052).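 Further: area under curve of spike duration SD across recording days 5 to 12; hits are decreases in network spike duration SD versus DMSO vehicle.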 Put shortly: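 Primary rat cortical neurons on PEI-coated 16-electrode MEA wells, exposed from plating day 0 through day 12 with compound renewed at DIV 5 and 9. Network spike duration SD recorded on days 5, 7, 9, 12, collapsed as trapezoidal AUC; loss-of-signal fit versus DMSO.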
Take `O=S(=O)(O)CCC(F)(F)C(F)(F)C(F)(F)C(F)(F)C(F)(F)C(F)(F)C(F)(F)C(F)(F)F`: the compound was classed as inactive.
Still for that read-out and setting: in the case of `NC(=O)C(F)(F)C(F)(F)C(F)(F)F` it was “inactive”; in that of `O=S(=O)(O)CCC(F)(F)C(F)(F)C(F)(F)C(F)(F)F`, “inactive”.
The same measure, in the same setting: as for `CNS(=O)(=O)C(F)(F)C(F)(F)C(F)(F)C(F)(F)C(F)(F)C(F)(F)C(F)(F)C(F)(F)F`, the entry is “inactive”; as for `C=CC(=O)OCC(F)(F)C(F)(F)C(F)(F)COC(=O)C=C`, “inactive”.
On the same count and under the same terms, in the case of `OC(O)C(F)(F)C(F)(F)F` it was “inactive”; in that of `OCC(F)(F)C(F)(F)C(F)(F)C(F)(F)C(F)(F)C(F)(F)C(F)(F)C(F)(F)CO`, “inactive”; in that of `NC(=O)C(F)(F)C(F)(F)C(F)(F)C(F)(F)C(N)=O`, “inactive”.
Consider `CCN(CCO)S(=O)(=O)C(F)(F)C(F)(F)C(F)(F)C(F)(F)C(F)(F)C(F)(F)C(F)(F)C(F)(F)F`, for which the compound was called inactive.
With `C=CC(=O)OCCC(F)(F)C(F)(F)C(F)(F)C(F)(F)F`, the result was inactive.
On the same count and under the same terms, as for `OCC(O)CC(F)(F)C(F)(F)C(F)(F)C(F)(F)F` (stereo not given), the entry is “inactive”; as for `O=C(O)C(F)(F)C(F)(F)C(F)(F)OC(F)(F)F`, “inactive”; as for `OCC(F)(F)C(F)(F)C(F)(F)CO`, “inactive”.
Consider `FC(F)(F)C(F)(F)C(F)(F)C(F)(F)C(F)(F)C(F)(F)C(F)(F)CCI`, for which the result was inactive.
The same measure, in the same setting: in the case of `NC(=O)C(F)(F)C(F)(F)C(F)(F)C(F)F` it was “inactive”; in that of `CO[Si](C)(CCC(F)(F)C(F)(F)C(F)(F)C(F)(F)C(F)(F)C(F)(F)F)OC`, “inactive”.
Still for that read-out and setting: in the case of `NC(O)(C(F)(F)F)C(F)(F)F` it was “inactive”; in that of `OCCCCC(F)(F)C(F)(F)C(F)(F)C(F)(F)F`, “inactive”; in that of `OCC(F)(F)C(F)(F)C(F)(F)C(F)(F)C(F)(F)C(F)(F)CO`, “inactive”.

Values taken from PubChem BioAssay (EPA / NIEHS).
